Assay [1] is described as follows: NCI Yeast Anticancer Drug Screen. Data for the rad50 strain (AID 155).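 Further: 0% = growth of vehicle-only cultures of the same strain.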 Conditions: S. cerevisiae rad50 strain growth inhibition, stronger effect = higher value. The procedure, abridged:
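Compounds were tested on a yeast strain with an engineered DNA damage repair alteration; the reported value is growth inhibition normalised to vehicle treatment.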

Assay [2] can be described thus: NCI Yeast Anticancer Drug Screen. Data for the mec2-1 strain (AID 157). The settings on record: S. cerevisiae mec2-1 strain, stronger effect = higher value. The procedure, abridged:
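Using mec2-1 yeast: add compound, measure growth, express inhibition versus vehicle-treated cultures.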

Assay [3] is described as follows: NCI Yeast Anticancer Drug Screen. Data for the sgs1 mgt1 strain (AID 161).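 Further: 0% = growth of cultures given vehicle only.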 The settings on record: S. cerevisiae sgs1 mgt1 strain, stronger effect = higher value. In short, it runs like this:
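Growth of a repair-deficient yeast mutant was monitored after compound treatment and expressed as inhibition relative to vehicle-treated cultures.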

Assay [4] is described as follows: NCI Yeast Anticancer Drug Screen. Data for the cln2 rad14 strain (AID 165).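 Further: 0% = growth equal to vehicle treated cultures.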 Conditions: S. cerevisiae cln2 rad14 strain, stronger effect = higher value. In short, it runs like this: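 Yeast strain cln2 rad14, bearing defects in cell cycle control and DNA repair, serves as the test system; values reflect growth inhibition compared with vehicle.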
The nature of assay [5]: NCI Yeast Anticancer Drug Screen. Data for the bub3 strain (AID 167). Conditions: S. cerevisiae bub3 mutant strain, stronger effect = higher value. The procedure, abridged:
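Growth of a checkpoint-deficient yeast mutant is measured after compound exposure. Values represent inhibition relative to vehicle.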

Assay [6] can be described thus: NCI Yeast Anticancer Drug Screen. Data for the mlh1 rad18 strain (AID 175). The settings on record: S. cerevisiae mlh1 rad18 strain growth inhibition, stronger effect = higher value. In short, it runs like this: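 Steps: expose repair-defective yeast to compound; measure growth; express inhibition against vehicle-treated controls.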
Where [7] appears, read: at 5.0 µM (retest, dose inferred, filed as 0.5).
The mark [8] stands for this setting: at 50.0 µM (retest, dose inferred, filed as 5.0).

Molecules are shown by their SMILES. This is part of a sample that, as a whole, favours compounds with a hit. Of some 79,000 tested, about 15% had one in any assay. Unmarked numbers belong to inactive results. Activity calls are given as the source filed them. No stated cut-off is given here; in the data, active means growth inhibition above about 70%; inactive means the rest.

For `Nc1ccc(SCCCc2c(N)nc(N)nc2N)cc1`, the growth inhibition in assay [1] (setting [7]) was -8%; in assay [1] (setting [8]), 4%; in assay [1] (at 50.0 µM), 57.5%; in assay [2] (setting [7]), 1%; in assay [2] (setting [8]), -8%; in assay [2] (at 50.0 µM), 92.2% (active). Further, the growth inhibition in assay [3] (setting [7]) was 27%; in assay [3] (setting [8]), 11%; in assay [3] (at 50.0 µM), 20.6%; in assay [4] (setting [7]), -16%; in assay [4] (setting [8]) it was -17%; in assay [4] (at 50.0 µM), 91.8% (active). The growth inhibition in assay [5] (setting [7]) was -9%; in assay [5] (setting [8]) it was -12%; in assay [5] (at 50.0 µM), 95% (active); in assay [6] (setting [7]), 6%; in assay [6] (setting [8]), 32%; in assay [6] (at 50.0 µM), 82.2% (active).

Take `CCNc1cc(SC)nc(N)n1`: the growth inhibition in assay [1] (setting [7]) was 1%; in assay [1] (setting [8]), -4%; in assay [1] (at 50.0 µM) it was 1.2%; in assay [2] (setting [7]), -1%; in assay [2] (setting [8]), 2%; in assay [2] (at 50.0 µM) it was 37.1%. The growth inhibition in assay [3] (setting [7]) is -1%; in assay [3] (setting [8]), -3%; in assay [3] (at 50.0 µM), -7.6%; in assay [4] (setting [7]) it was -8%; in assay [4] (setting [8]), 3%; in assay [4] (at 50.0 µM), -3.6%. Besides, the growth inhibition in assay [5] (setting [7]) was -2%; in assay [5] (setting [8]), -1%; in assay [5] (at 50.0 µM) it was -23.2%; in assay [6] (setting [7]) it was 1%; in assay [6] (setting [8]) it was -4%; in assay [6] (at 50.0 µM), -22.4%.

As for `CCN(CC)CCC(=O)/C=C/c1ccc(Cl)c(Cl)c1`, the growth inhibition in assay [1] (setting [7]) was 10%; in assay [1] (setting [8]) it was 97% (active); in assay [1] (at 50.0 µM) it was 90% (active); in assay [2] (setting [7]), 0%; in assay [2] (setting [8]) it was 99% (active); in assay [2] (at 50.0 µM), 93.1% (active). In addition, the growth inhibition was 16% in assay [3] (setting [7]); 56% in assay [3] (setting [8]); 92% (active) in assay [3] (at 50.0 µM); 14% in assay [4] (setting [7]); 97% (active) in assay [4] (setting [8]); 90.4% (active) in assay [4] (at 50.0 µM). The growth inhibition was 10% in assay [5] (setting [7]); 98% (active) in assay [5] (setting [8]); 91.4% (active) in assay [5] (at 50.0 µM); 37% in assay [6] (setting [7]); 98% (active) in assay [6] (setting [8]); 89.3% (active) in assay [6] (at 50.0 µM).

For `CCOC(=O)N1CCN(C(=S)N/N=C(\C)c2ncccn2)CC1`, the growth inhibition in assay [1] (setting [7]) was 4%; in assay [1] (setting [8]) it was 99% (active); in assay [1] (at 50.0 µM) it was 99.4% (active); in assay [2] (setting [7]), 9%; in assay [2] (setting [8]), 99% (active); in assay [2] (at 50.0 µM), 99.7% (active). Besides, the growth inhibition in assay [3] (setting [7]) was -5%; in assay [3] (setting [8]) it was 99% (active); in assay [3] (at 50.0 µM), 99.4% (active); in assay [4] (setting [7]), -40%; in assay [4] (setting [8]) it was 99% (active); in assay [4] (at 50.0 µM) it was 99.1% (active). For the same compound, the growth inhibition in assay [5] (setting [7]) is -22%; in assay [5] (setting [8]), 99% (active); in assay [5] (at 50.0 µM) it was 99.5% (active); in assay [6] (setting [7]) it was -4%; in assay [6] (setting [8]), 99% (active); in assay [6] (at 50.0 µM), 99.2% (active).

Turning to `CC1(C)S[C@@H]2[C@H](N3C(=O)c4ccccc4C3=O)CN2[C@H]1NC(=O)N[C@@H]1N2C[C@@H](N3C(=O)c4ccccc4C3=O)[C@H]2SC1(C)C`, the growth inhibition in assay [1] (setting [7]) is 0%; in assay [1] (setting [8]), 18%; in assay [1] (at 50.0 µM), 39.6%; in assay [2] (setting [7]) it was -4%; in assay [2] (setting [8]), 43%; in assay [2] (at 50.0 µM), 63.8%. The growth inhibition in assay [3] (setting [7]) is -2%; in assay [3] (setting [8]) it was 20%; in assay [3] (at 50.0 µM), 43%; in assay [4] (setting [7]), -6%; in assay [4] (setting [8]) it was 44%; in assay [4] (at 50.0 µM), 23.2%. Also, the growth inhibition is 4% in assay [5] (setting [7]); 93% (active) in assay [5] (setting [8]); 92.8% (active) in assay [5] (at 50.0 µM); -2% in assay [6] (setting [7]); 36% in assay [6] (setting [8]); 70.8% (active) in assay [6] (at 50.0 µM).

For `CC1CCN(CC(=O)N2c3ccccc3Sc3cc4ccccc4cc32)CC1`, the growth inhibition in assay [1] (setting [7]) is 4%; in assay [1] (setting [8]) it was 15%; in assay [1] (at 50.0 µM) it was 10.2%; in assay [2] (setting [7]), 4%; in assay [2] (setting [8]) it was -20%; in assay [2] (at 50.0 µM) it was 13.6%. Also, the growth inhibition in assay [3] (setting [7]) was -15%; in assay [3] (setting [8]), 12%; in assay [3] (at 50.0 µM), -14.6%; in assay [4] (setting [7]), -37%; in assay [4] (setting [8]) it was -4%; in assay [4] (at 50.0 µM), 23.8%. Moreover, the growth inhibition in assay [5] (setting [7]) is -4%; in assay [5] (setting [8]) it was 7%; in assay [5] (at 50.0 µM), -3.9%; in assay [6] (setting [7]), -4%; in assay [6] (setting [8]) it was 8%; in assay [6] (at 50.0 µM), -2.5%.

As for `CCCCNC(=O)OCc1c(COC(=O)NCCCC)c(-c2ccc(Cl)c(Cl)c2)n2c1CCC2`, the growth inhibition was 33% in assay [1] (setting [7]); 98% (active) in assay [1] (setting [8]); 26.6% in assay [1] (at 50.0 µM); 27% in assay [2] (setting [7]); 99% (active) in assay [2] (setting [8]); 7.3% in assay [2] (at 50.0 µM). Moreover, the growth inhibition in assay [3] (setting [7]) is 48%; in assay [3] (setting [8]), 99% (active); in assay [3] (at 50.0 µM), 31.2%; in assay [4] (setting [7]) it was 53%; in assay [4] (setting [8]), 98% (active); in assay [4] (at 50.0 µM) it was 70%. Further, the growth inhibition in assay [5] (setting [7]) was 56%; in assay [5] (setting [8]) it was 98% (active); in assay [5] (at 50.0 µM) it was 4.4%; in assay [6] (setting [7]) it was 25%; in assay [6] (setting [8]), 98% (active); in assay [6] (at 50.0 µM) it was 31.8%.

Regarding `COC1/C=C/OC2(C)Oc3c(C)c(O)c4c(c3C2=O)C(=O)c2cnc(nc2C4=O)/C(C)=C\C=C\C(C)C(O)C(C)C(O)C(C)C(OC(C)=O)C1C` (configuration not stated), the growth inhibition in assay [1] (setting [7]) was 10%; in assay [1] (setting [8]), 97% (active); in assay [1] (at 50.0 µM) it was 53.9%; in assay [2] (setting [7]) it was 17%; in assay [2] (setting [8]) it was 99% (active); in assay [2] (at 50.0 µM), 55.2%. In addition, the growth inhibition in assay [3] (setting [7]) is 9%; in assay [3] (setting [8]) it was 99% (active); in assay [3] (at 50.0 µM) it was 42.2%; in assay [4] (setting [7]), 36%; in assay [4] (setting [8]) it was 97% (active); in assay [4] (at 50.0 µM) it was 56.1%. The growth inhibition in assay [5] (setting [7]) is 23%; in assay [5] (setting [8]), 98% (active); in assay [5] (at 50.0 µM), 48.9%; in assay [6] (setting [7]) it was 20%; in assay [6] (setting [8]) it was 98% (active); in assay [6] (at 50.0 µM) it was 50.9%.

On to `N#CCc1ccccc1-c1cccc2ccccc12`, for which the growth inhibition in assay [1] (setting [7]) is 0%; in assay [1] (setting [8]), 36%; in assay [1] (at 50.0 µM), 35.6%; in assay [2] (setting [7]), 0%; in assay [2] (setting [8]), 44%; in assay [2] (at 50.0 µM), 29.4%. Besides, the growth inhibition in assay [3] (setting [7]) was -2%; in assay [3] (setting [8]), 17%; in assay [3] (at 50.0 µM), 54.8%; in assay [4] (setting [7]) it was 3%; in assay [4] (setting [8]) it was 24%; in assay [4] (at 50.0 µM) it was 41.2%. Further, the growth inhibition was 3% in assay [5] (setting [7]); 34% in assay [5] (setting [8]); 40% in assay [5] (at 50.0 µM); 1% in assay [6] (setting [7]); 41% in assay [6] (setting [8]); 71.5% (active) in assay [6] (at 50.0 µM).

The values above are taken from PubChem BioAssay (NCI).
